The full list was thinned out, with hits kept by preference.
15-hLO-2 inh = qHTS Assay for Inhibitors of 15-hLO-2 (15-human lipoxygenase 2). purified 15hLO-2, xylenol orange hydroperoxide absorbance. Potency, µM (top dose mostly 57.1 µM), usual class: inhibitors. 0.56% of 110,000 active. AID 881, 2007; also: nearly all actives have a fitted effect of over 60% in size
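Read-out: hydroperoxide product oxidises ferrous iron, measured as xylenol orange complex via the 573-to-405 nm absorbance ratio after 30 min. Reaction: 50 nM enzyme, 15 min compound preincubation, 45 uM arachidonic acid, 90 min RT, Hepes pH 7.5 with Triton X-100.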
ALOX12 inhib = qHTS Assay for Inhibitors of 12-hLO (12-human lipoxygenase). AID 1452, 2008. purified 12-hLO, xylenol orange hydroperoxide absorbance. 0.12% of 150,000 active. Polyunsaturated fatty acid lipoxygenase ALOX12 (Homo sapiens), P18054. Potency, µM (series often up to 57.1 µM), usual class: inhibitors; also: nearly all actives have a fitted effect of over 55% in size
Target sequence (P18054 whole entry, looked up): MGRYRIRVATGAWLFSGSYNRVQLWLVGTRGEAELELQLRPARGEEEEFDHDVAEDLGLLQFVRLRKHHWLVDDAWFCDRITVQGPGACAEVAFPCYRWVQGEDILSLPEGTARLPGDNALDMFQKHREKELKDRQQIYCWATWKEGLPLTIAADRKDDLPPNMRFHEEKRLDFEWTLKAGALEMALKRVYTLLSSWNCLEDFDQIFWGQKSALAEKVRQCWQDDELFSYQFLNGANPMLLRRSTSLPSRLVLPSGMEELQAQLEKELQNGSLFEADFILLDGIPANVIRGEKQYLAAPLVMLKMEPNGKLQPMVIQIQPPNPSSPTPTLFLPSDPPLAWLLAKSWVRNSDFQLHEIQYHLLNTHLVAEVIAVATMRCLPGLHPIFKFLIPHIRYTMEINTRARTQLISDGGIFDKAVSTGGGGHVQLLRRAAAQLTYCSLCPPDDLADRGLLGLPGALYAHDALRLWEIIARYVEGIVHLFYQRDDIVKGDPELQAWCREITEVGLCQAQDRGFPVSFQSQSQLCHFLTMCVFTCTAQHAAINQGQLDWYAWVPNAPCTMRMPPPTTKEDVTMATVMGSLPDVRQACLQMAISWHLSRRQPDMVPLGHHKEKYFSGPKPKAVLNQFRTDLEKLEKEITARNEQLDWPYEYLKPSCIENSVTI
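Xylenol orange chromogenic assay: hydroperoxide from 12hLO oxidises Fe(II), giving red-shifted Fe(III)-XO absorbance. Conditions: 150 nM enzyme, 40 uM arachidonic acid, 25 mM Hepes pH 7.0, 0.01% Triton X-100, 30 min, room temperature.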
Of the large screens only hits and unclear results are named; the others gave an inactive call. Calls follow the shape of the dose curve; as a rule, active = well fitted curve in the direction sought with a large enough effect; inconclusive = small, poorly fitted or top-dose-only effect, or another doubt; inactive = no such curve, though single readings can be large; an effect the other way counts as inactive or inconclusive.

CCc1cc(-c2n[nH]c(=S)n2C(C)c2ccccc2)cs1 (centres undefined)	ALOX12 inhib 15.8µM
Oc1c(Cl)cc(Cl)cc1Sc1cc(Cl)cc(Cl)c1O	15-hLO-2 inh 6.31µM, ALOX12 inhib inconclusive
CC(C)(C)NC(=S)Nc1ccc(Br)cc1	none
Cc1ccc(-c2c(C#N)c(N)nc3c2CCCCC3)o1	none
O=C1c2ccccc2C(=O)C1(O)O	15-hLO-2 inh 25.1µM, ALOX12 inhib inconclusive
C[C@@H](Cc1ccccc1)Nc1ncnc2c1ncn2[C@@H]1O[C@@H](CO)[C@H](O)[C@@H]1O	ALOX12 inhib inconclusive
Cc1scc(-c2n[nH]c(=S)n2C(C)c2ccccc2)c1C (centres undefined)	none (no result: 15-hLO-2 inh)
COc1cc(NC(=S)NCCC(c2ccccc2)c2ccccc2)c(OC)cc1Cl	ALOX12 inhib 22.4µM (no result: 15-hLO-2 inh)
Cc1ccc2nc(/C(C#N)=C\c3ccc(N4CCOCC4)o3)[nH]c2c1	none (no result: 15-hLO-2 inh)
COC(=O)C1=C(C(=O)OC)[C@@H]2N(Cc3ccccc3)c3ccccc3[C@@]23C[C@@H](C(=O)OC)N(S(=O)(=O)c2ccc(C)cc2)C3=N1	none (no result: 15-hLO-2 inh)
COC(=O)C1=C(C(=O)OC)[C@@H]2Nc3ccccc3[C@@]23C[C@@H](C(=O)OC)N(S(=O)(=O)c2ccc(OC)cc2)C3=N1	none (no result: 15-hLO-2 inh)
S=C(NCCCc1ccccc1)Nc1ccc(Cl)cc1	none (no result: 15-hLO-2 inh)
OC[C@@H]1O[C@@H](n2cnc3c(NC4CCCC4)ncnc32)[C@@H](O)[C@H]1O	none
CC#CCN1c2ccccc2[C@]23C[C@@H](C(=O)OC)N(S(=O)(=O)CCCC)C2=NC(C(=O)OC)=C(C(=O)OC)[C@H]13	none (no result: 15-hLO-2 inh)
CCC(=O)/C=C/C1C(C)=CCCC1(C)C (centres undefined)	none
O=c1cc(-c2ccc(O)c(O)c2)oc2ccccc12	15-hLO-2 inh inconclusive
COc1ccc2c(c1OC)C(Cc1ccccc1)N1CCc3cc4c(cc3C1=C2)OCO4 (centres undefined)	ALOX12 inhib inconclusive
NC[C@@H]1O[C@@H](O[C@H]2[C@@H](O)[C@H](O[C@@H]3[C@H](O)[C@H](N)C[C@H](N)[C@H]3O[C@@H]3O[C@@H](CO)[C@H](O)[C@H](O)[C@@H]3N)O[C@H]2CO)[C@H](N)[C@H](O)[C@@H]1O	none
Cc1ccc(C(=O)O[C@@H](C(=O)O)[C@@H](OC(=O)c2ccc(C)cc2)C(=O)O)cc1 (tested in a mixture with another compound)	none
C[C@@]12C[C@H](O)[C@@H]3[C@H](CCC4=CC(=O)CC[C@]43C)[C@H]1CC[C@@H]2c1csc(-c2ccccc2)n1	none
Cc1ccc(-c2ccc(/C=C3\C(=O)ON=C3c3ccccc3)o2)c([N+](=O)[O-])c1	15-hLO-2 inh 3.98µM
CCCCS(=O)(=O)N1C2=NC(C(=O)OC)=C(C(=O)OC)[C@@H]3Nc4ccccc4[C@]23C[C@H]1C(=O)OC	none (no result: 15-hLO-2 inh)
CC(=O)N1CCN(c2ccc(NCc3ccc(C)cc3)cc2)CC1	15-hLO-2 inh 10µM, ALOX12 inhib 17.8µM
Cc1ccc(C(=O)NCc2ccc(N3CCN(C(=O)OC(C)(C)C)CC3)cc2)cc1	none
O=C(O)C(Cc1ccccc1)N1C(=O)/C(=C/c2ccccc2)SC1=S (centres undefined)	none (no result: 15-hLO-2 inh)
C=CC(C)n1c(Br)nc2c1c(=O)[nH]c(=O)n2C (centres undefined)	none
N#C/C(=C/c1ccc(N2CCCCCC2)o1)c1ccc(Cl)cc1	15-hLO-2 inh 7.94µM, ALOX12 inhib inconclusive
CN(C)c1ccc(N2CN=C3SCC(=O)N3C2)cc1	15-hLO-2 inh 15.8µM
O=c1c2c([N+](=O)[O-])cc([N+](=O)[O-])cc2sn1-c1ccc(Br)cc1	ALOX12 inhib 3.16µM (no result: 15-hLO-2 inh)
CCc1ccc(CNc2ccc(N3CCN(C(C)=O)CC3)cc2)cc1	15-hLO-2 inh 12.6µM, ALOX12 inhib inconclusive
O=C1NC2(CCCCC2)C(=O)N1c1ccccc1	none
CC1=C(CCC(=O)O)c2cc3nc(cc4[nH]c(cc5[nH]c(cc1n2)c(C)c5C(C)O)c(C)c4C(C)O)C(C)=C3CCC(=O)O (centres undefined)	none
O=C(NC1CCN(Cc2ccccc2)C1)c1ccc(Cc2nc3ccccc3[nH]2)cc1 (centres undefined)	none (no result: 15-hLO-2 inh)
Cc1ccc(-c2cc(-c3ccc(C)o3)nc(N)c2C#N)cc1	15-hLO-2 inh inconclusive, ALOX12 inhib 15.8µM
CN(C)CCCCNC(=O)c1ccc(-n2c(=O)c(=O)[nH]c3ccccc32)cc1	none (no result: 15-hLO-2 inh)
CCOC(=O)c1sc(N)c(C(=O)Nc2ccc(C)cc2C)c1C	none (no result: 15-hLO-2 inh)
CC#CCN1c2ccccc2[C@]23C[C@@H](C(=O)OC)N(S(=O)(=O)c4ccc(Br)cc4)C2=NC(C(=O)OC)=C(C(=O)OC)[C@H]13	none (no result: 15-hLO-2 inh)
